The results in this text go back to PubChem BioAssay (EPA / NIEHS).

Results filed as inconclusive are left out. The source made the active and inactive calls. How the source made its calls: active means hit-call score of the fitted dose curve at least 0.9, where 1 is the maximum; inconclusive means response in the unintended direction; inactive means score below 0.9.

Experiment [1] concerns the target human Elastase, ELANE (gene 1991) (UniProt P08246). The experiment is described as follows: NVS_ENZ_hElastase: NovaScreen (NVS) Enzymatic Assay for human Elastase (AID 2283153). Put shortly: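 Cell-free elastase from human neutrophils, 1.5 h after dosing, activity read by absorbance. Primary screen in duplicate at 25 uM; hits (e.g., 30% inhibition) rerun in singleton concentration-response up to 50 uM, fitted versus DMSO.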

Experiment [2] has as its target human Janus Kinase 2 (Jak2), JAK2 (gene 3717) (UniProt O60674). The experiment is described as follows: NVS_ENZ_hJak2: NovaScreen (NVS) Enzymatic Assay for human Janus Kinase 2 (Jak2) (AID 2283169). Put shortly: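 Cell-free recombinant human JAK2 enzyme activity assay, fluorescence/electrophoretic mobility shift read 1 h after dosing. Screened in duplicate at 25 uM, then concentration-response up to 50 uM; activity as signal loss relative to DMSO.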

Experiment [3] deals with Mitogen-activated protein kinase 3 (Homo sapiens) (UniProt P27361). Kind of experiment: NVS_ENZ_hMAPK3: NovaScreen (NVS) Enzymatic Assay for human Mitogen-Activated Protein Kinase 3 (MAPK 3) (AID 2283177). Put shortly:
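Cell-free enzymatic assay with recombinant protein and specific substrate; fluorescence and electrophoretic mobility shift read-out 1 h after dosing. Primary screen duplicate at 25 uM; actives then run in concentration-response up to 50 uM, loss of signal versus DMSO.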

Experiment [4] addresses human Colony Stimulating Factor 1 Receptor (CSF1R), CSF1R (gene 1436) (UniProt P07333). The experiment is described as follows: NVS_ENZ_hCSF1R: NovaScreen (NVS) Enzymatic Assay for human Colony Stimulating Factor 1 Receptor (CSF1R) (AID 2283150). Put shortly:
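Cell-free recombinant human CSF1R kinase with fluorescent substrate, product separated by electrophoretic mobility shift; read 1 h after dosing. Primary screen at 25 uM in duplicate, actives then in concentration-response up to 50 uM, relative to DMSO.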

Experiment [5] addresses human Esterase Plasma (ES), BCHE (gene 590) (UniProt P06276). The experiment is described as follows: NVS_ENZ_hES: NovaScreen (NVS) Enzymatic Assay for human Esterase Plasma (ES) (AID 2283157). Put shortly:
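Chemicals were added to plasma-extracted human enzyme in a cell-free format, and activity was read colorimetrically after 0.25 hour. Activity loss was referenced to DMSO; concentration-response top dose was 50 uM.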

Experiment [6] addresses Glycogen synthase kinase-3 beta (Homo sapiens) (UniProt P49841). The experiment is described as follows: NVS_ENZ_hGSK3b: NovaScreen (NVS) Enzymatic Assay for human Glycogen Synthase Kinase-3 beta (GSK3b) (AID 2283165). Put shortly: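 Recombinant enzyme with specific fluorescent substrate, 1 h, product separated by electrophoretic mobility shift. Primary duplicate screen at 25 uM; actives (e.g. 30% inhibition) followed in singleton concentration-response to 50 uM. Signal loss fitted versus DMSO.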

The target of experiment [7] is human MAP Kinase-Activated Protein Kinase 2 (MAPKAPK2), MAPKAPK2 (gene 9261) (UniProt P49137). The experiment is described as follows: NVS_ENZ_hMAPKAPK2: NovaScreen (NVS) Enzymatic Assay for human MAP Kinase-Activated Protein Kinase 2 (MAPKAPK2) (AID 2283178). Put shortly: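 Cell-free recombinant human MAPKAPK2 activity measured by fluorescence with electrophoretic mobility shift separation of substrate and product, 1 hr after dosing. Loss of signal versus DMSO; primary screen at 25 uM, concentration-response up to 50 uM.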

The target of experiment [8] is human Dual Specificity Protein Phosphatase 3 (DUSP3), DUSP3 (gene 1845) (UniProt P51452). The experiment is described as follows: NVS_ENZ_hDUSP3: NovaScreen (NVS) Enzymatic Assay for human Dual Specificity Protein Phosphatase 3 (DUSP3) (AID 2283152).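 Further: phosphatase activity of recombinant human DUSP3 on a fluorogenic substrate without cells.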 Put shortly:
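Cell-free assay with recombinant human DUSP3 and fluorogenic substrate, read by fluorescence intensity. Primary screen ran duplicate at 25 uM; actives followed up in concentration series; loss of signal versus DMSO scored.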

Experiment [9] addresses Collagenase 3 (Homo sapiens) (UniProt P45452). Kind of experiment: NVS_ENZ_hMMP13: NovaScreen (NVS) Enzymatic Assay for human Matrix Metalloproteinase-13 (MMP13) (AID 2283182). Put shortly:
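Recombinant MMP13 cleaving fluorescent substrate, cell-free, measured 1 h after dosing. Primary duplicate screen at 25 uM; actives tested in concentration-response up to 50 uM; loss of signal relative to DMSO.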

The target in experiment [10] is human Ephrin type-A Receptor 1 (EphA1), EPHA1 (gene 2041) (UniProt P21709). Kind of experiment: NVS_ENZ_hEphA1: NovaScreen (NVS) Enzymatic Assay for human Ephrin type-A Receptor 1 (EphA1) (AID 2283158).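 Further: activity is signal loss versus DMSO meaning EphA1 kinase inhibition.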 Put shortly:
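Recombinant kinase, fluorescent substrate, mobility-shift separation, fluorescence read at 1 h. Single-point duplicates at 25 uM; hits (e.g., ≥30% inhibition) run singleton concentration-response, max 50 uM. DMSO = negative control/baseline.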

For experiment [11], the target named is human LYN Proto-Oncogene, Src family Tyrosine Kinase (LynA), LYN (gene 4067) (UniProt P07948). Kind of experiment: NVS_ENZ_hLynA: NovaScreen (NVS) Enzymatic Assay for human LYN Proto-Oncogene, Src family Tyrosine Kinase (LynA) (AID 2283173). Put shortly:
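Recombinant kinase with fluorescent substrate; product separated from substrate by electrophoretic mobility shift and read 1 h after dosing. Duplicate screen at 25 uM, then concentration-response up to 50 uM; activity scored as signal loss against DMSO.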

human Elastase, ELANE (gene 1991), sequence (P08246 whole entry, looked up): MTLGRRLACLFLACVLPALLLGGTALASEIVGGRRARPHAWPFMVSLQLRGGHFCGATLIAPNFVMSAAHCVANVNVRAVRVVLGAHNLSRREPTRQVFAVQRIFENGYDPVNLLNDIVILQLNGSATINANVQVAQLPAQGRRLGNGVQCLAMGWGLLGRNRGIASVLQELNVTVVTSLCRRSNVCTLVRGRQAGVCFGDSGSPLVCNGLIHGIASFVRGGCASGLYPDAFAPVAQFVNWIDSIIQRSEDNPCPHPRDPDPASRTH
Mitogen-activated protein kinase 3 (Homo sapiens), sequence (P27361 whole entry, looked up): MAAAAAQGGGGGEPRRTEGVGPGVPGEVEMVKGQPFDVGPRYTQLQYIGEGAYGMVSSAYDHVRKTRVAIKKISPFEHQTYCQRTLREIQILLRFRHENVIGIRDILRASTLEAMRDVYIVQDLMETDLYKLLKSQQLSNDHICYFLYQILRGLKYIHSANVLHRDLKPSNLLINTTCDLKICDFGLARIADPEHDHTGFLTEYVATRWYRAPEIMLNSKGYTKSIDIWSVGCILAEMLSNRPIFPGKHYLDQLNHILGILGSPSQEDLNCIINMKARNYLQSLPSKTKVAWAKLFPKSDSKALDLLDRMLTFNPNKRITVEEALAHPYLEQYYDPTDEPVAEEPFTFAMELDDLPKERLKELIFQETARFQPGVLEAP
human Esterase Plasma (ES), BCHE (gene 590), sequence (P06276 whole entry, looked up): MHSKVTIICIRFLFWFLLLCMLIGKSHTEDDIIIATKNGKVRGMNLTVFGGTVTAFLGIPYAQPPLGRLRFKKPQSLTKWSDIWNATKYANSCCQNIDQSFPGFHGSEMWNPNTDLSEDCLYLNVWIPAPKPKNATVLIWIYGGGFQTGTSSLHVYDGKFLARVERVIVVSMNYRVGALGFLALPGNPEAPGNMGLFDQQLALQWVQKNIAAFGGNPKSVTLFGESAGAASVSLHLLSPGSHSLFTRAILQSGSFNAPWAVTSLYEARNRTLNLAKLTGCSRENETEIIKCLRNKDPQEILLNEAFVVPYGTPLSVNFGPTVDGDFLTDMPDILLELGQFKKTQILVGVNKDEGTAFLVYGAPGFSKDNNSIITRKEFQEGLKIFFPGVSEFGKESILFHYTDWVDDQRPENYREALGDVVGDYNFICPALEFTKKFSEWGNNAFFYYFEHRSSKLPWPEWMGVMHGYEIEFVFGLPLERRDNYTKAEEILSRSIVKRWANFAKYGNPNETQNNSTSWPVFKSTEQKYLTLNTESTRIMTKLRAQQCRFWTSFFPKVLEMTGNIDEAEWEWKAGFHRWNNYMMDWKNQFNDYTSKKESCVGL
human Dual Specificity Protein Phosphatase 3 (DUSP3), DUSP3 (gene 1845), sequence (P51452 whole entry, looked up): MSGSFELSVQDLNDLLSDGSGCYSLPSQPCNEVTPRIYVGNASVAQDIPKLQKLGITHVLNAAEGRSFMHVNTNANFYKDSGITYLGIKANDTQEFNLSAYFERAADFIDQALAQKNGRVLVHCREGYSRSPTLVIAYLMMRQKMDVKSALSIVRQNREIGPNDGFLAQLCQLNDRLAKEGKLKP
Glycogen synthase kinase-3 beta (Homo sapiens), sequence (P49841 whole entry, looked up): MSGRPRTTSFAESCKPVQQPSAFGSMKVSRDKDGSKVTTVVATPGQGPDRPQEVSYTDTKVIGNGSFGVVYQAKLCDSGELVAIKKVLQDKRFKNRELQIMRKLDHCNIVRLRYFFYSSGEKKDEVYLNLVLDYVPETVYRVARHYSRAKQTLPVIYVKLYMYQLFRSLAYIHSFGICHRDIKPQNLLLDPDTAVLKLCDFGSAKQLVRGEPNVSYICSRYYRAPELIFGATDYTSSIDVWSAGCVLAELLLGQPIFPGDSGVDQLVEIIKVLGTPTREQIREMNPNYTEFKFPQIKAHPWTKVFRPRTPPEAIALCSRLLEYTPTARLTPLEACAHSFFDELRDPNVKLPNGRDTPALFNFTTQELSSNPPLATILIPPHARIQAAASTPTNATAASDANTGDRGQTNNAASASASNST
human LYN Proto-Oncogene, Src family Tyrosine Kinase (LynA), LYN (gene 4067), sequence (P07948 whole entry, looked up): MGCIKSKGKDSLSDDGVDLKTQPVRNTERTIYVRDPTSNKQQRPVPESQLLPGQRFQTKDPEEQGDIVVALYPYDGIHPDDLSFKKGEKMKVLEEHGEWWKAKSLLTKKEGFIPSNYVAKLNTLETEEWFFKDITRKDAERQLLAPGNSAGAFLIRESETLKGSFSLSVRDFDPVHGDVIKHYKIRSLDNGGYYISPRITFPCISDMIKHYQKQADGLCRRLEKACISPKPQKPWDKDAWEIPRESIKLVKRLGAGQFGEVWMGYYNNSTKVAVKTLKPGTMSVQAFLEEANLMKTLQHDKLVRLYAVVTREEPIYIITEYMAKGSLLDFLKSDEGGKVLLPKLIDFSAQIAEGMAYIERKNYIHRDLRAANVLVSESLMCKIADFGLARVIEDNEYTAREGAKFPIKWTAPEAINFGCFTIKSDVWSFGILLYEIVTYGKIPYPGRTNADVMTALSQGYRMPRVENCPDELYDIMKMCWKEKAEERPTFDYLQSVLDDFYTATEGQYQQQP
human Janus Kinase 2 (Jak2), JAK2 (gene 3717), sequence (O60674 whole entry, looked up): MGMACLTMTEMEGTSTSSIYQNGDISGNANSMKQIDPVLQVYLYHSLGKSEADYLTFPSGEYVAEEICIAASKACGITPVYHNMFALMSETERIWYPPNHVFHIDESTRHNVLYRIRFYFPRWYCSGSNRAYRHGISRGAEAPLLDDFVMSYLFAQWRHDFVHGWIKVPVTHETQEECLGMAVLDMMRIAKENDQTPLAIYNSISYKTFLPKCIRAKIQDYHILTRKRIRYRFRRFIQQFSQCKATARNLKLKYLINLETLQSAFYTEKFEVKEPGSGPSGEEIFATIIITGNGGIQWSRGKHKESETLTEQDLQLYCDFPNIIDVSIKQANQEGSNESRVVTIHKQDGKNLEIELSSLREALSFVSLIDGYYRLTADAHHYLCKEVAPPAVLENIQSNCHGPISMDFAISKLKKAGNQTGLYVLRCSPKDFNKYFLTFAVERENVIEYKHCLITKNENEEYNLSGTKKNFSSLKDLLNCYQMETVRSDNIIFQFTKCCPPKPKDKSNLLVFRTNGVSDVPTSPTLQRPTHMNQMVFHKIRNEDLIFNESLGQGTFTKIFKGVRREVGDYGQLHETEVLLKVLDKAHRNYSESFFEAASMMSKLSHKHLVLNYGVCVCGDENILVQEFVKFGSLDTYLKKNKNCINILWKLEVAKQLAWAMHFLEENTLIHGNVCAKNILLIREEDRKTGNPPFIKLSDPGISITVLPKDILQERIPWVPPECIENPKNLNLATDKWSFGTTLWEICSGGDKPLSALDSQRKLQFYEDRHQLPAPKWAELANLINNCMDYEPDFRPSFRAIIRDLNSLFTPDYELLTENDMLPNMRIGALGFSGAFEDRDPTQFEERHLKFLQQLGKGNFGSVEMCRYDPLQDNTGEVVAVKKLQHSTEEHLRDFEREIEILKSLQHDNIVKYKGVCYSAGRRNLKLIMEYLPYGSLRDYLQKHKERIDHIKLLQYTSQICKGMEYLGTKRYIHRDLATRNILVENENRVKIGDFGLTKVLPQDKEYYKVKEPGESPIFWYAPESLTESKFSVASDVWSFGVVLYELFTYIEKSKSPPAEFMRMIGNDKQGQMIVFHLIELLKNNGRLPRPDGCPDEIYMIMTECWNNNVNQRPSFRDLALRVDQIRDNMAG
human Ephrin type-A Receptor 1 (EphA1), EPHA1 (gene 2041), sequence (P21709 whole entry, looked up): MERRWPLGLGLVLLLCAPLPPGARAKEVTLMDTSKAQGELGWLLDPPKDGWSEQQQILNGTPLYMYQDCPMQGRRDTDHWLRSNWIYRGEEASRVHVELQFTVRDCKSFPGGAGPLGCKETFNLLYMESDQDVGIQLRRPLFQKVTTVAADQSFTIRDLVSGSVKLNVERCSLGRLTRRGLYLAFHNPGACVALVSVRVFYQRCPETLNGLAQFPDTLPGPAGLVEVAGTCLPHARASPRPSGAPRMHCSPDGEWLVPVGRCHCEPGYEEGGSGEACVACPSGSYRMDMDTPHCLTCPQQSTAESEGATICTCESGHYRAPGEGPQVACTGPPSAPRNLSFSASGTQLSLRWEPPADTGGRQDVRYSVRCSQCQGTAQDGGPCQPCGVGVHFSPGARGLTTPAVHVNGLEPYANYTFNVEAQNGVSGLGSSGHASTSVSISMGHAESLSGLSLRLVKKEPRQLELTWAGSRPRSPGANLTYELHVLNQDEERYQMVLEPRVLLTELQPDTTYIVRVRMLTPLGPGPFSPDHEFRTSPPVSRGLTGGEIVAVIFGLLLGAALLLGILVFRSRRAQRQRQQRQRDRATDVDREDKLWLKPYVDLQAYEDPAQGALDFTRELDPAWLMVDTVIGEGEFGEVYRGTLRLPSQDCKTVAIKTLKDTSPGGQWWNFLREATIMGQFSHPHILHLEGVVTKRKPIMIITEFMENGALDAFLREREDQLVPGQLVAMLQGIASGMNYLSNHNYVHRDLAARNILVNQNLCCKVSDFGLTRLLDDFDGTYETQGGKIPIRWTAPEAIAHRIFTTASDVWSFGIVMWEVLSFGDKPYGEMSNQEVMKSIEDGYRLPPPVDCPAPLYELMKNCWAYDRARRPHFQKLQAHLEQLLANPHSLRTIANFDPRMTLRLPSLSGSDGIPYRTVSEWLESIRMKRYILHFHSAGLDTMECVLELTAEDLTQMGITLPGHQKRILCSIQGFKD
human MAP Kinase-Activated Protein Kinase 2 (MAPKAPK2), MAPKAPK2 (gene 9261), sequence (P49137 whole entry, looked up): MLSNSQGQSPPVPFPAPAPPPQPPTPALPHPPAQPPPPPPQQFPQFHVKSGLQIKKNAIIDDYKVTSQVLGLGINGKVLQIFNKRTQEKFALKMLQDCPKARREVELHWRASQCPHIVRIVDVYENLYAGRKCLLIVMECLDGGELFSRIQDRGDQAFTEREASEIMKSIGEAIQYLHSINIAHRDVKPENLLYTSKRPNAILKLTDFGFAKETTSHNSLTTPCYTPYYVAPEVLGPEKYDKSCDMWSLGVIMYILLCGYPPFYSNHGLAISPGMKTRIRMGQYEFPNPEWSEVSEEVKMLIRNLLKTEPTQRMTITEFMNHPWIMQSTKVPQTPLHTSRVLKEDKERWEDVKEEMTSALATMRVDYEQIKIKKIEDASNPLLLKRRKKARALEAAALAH

With `CC(C)=CC1C(C(=O)OCc2coc(Cc3ccccc3)c2)C1(C)C` (stereo not drawn), in experiment [1], the AC50 (usually the concentration giving half of the maximal activity seen) is 33.6 µM (active). Turning to `Nc1cnn(-c2ccccc2)c(=O)c1Cl`, the compound was classed as inactive in experiment [2]. Take `CCNP(=S)(OC)O/C(C)=C/C(=O)OC(C)C` (stereo not drawn): in experiment [3], the compound was classed as inactive.

`CCN(CC)C(=O)C(C)Oc1cccc2ccccc12` (stereo not drawn): the compound was called inactive in [4]. Besides, the half-maximal activity concentration (AC50) in [5] is 16.7 µM (active).

In the case of `Cc1cnc(C2=NC(C)(C(C)C)C(=O)N2)c(C(=O)O)c1` (stereo not drawn), the result in [6] and in experiment [7] was inactive.

Take `CCOC(=O)C(C)OC(=O)c1cc(Oc2ccc(C(F)(F)F)cc2Cl)ccc1[N+](=O)[O-]` (stereo not drawn): the outcome in [8] and in experiment [1] was inactive. Further, in experiment [9], the half-maximal activity concentration (AC50) was 15.3 µM (active). With `CC(C)(C)C(=O)C(Oc1ccc(Cl)cc1)n1cncn1` (stereo not drawn), in experiment [3], the result was inactive. As to `CC1(C)C(C(=O)OC(C#N)c2cccc(Oc3ccccc3)c2)C1(C)C` (stereo not drawn), the compound was called inactive in [1]. For the compound `CCCN(CC)CC1COC2(CCC(C(C)(C)C)CC2)O1` (stereo not drawn), in experiment [3], the result was inactive. As to `CCOP(=O)(OCC)Oc1nc(Cl)c(Cl)cc1Cl`, the values for the AC50 in [1] and in experiment [5] were 14.4 µM (active) and 0.00463 µM (active), respectively. `OC(c1ccc(Cl)cc1)(c1ccc(Cl)cc1)C(Cl)(Cl)Cl`: the compound was called inactive in experiment [1]. On to `N#Cc1c[nH]cc1-c1cccc2c1OC(F)(F)O2`, for which the outcome in [10] and in [11] was inactive. For the compound `CN=C=S`, the compound was called inactive in experiment [9]. `Cc1c(COC(=O)[C@@H]2[C@H](/C=C(\Cl)C(F)(F)F)C2(C)C)cccc1-c1ccccc1`: the outcome in experiment [1] and in experiment [9] was inactive. With `Cn1c(-c2ccccc2)cc(-c2ccccc2)[n+]1C`, the concentration at half-maximal activity (AC50) in experiment [5] was 4.69 µM (active).

For `CCOc1cc(C(C)(C)C)ccc1C1COC(c2c(F)cccc2F)=N1` (stereo not drawn), in experiment [1], the concentration at half-maximal activity (AC50) is 40.9 µM (active). On to `CC1(C)CCC(=Cc2ccc(Cl)cc2)C1(O)Cn1cncn1` (stereo not drawn), for which, in experiment [5], the call was inactive.

`CCOP(=S)(OCC)Oc1nc(Cl)n(C(C)C)n1`: the compound was classed as inactive in [1]. In addition, in [5], the concentration at half-maximal activity (AC50) is 4.75 µM (active). Consider `COP(=O)(OC)O/C(C)=C/C(=O)N(C)C`, for which the AC50 in experiment [5] is 17.4 µM (active).

Take `CC(C)N1C(=O)N(c2ccccc2)CSC1=NC(C)(C)C`: the half-maximal activity concentration (AC50) in experiment [8] is 2.96 µM (active).
